Measurements: PubChem BioAssay (EPA / NIEHS)
Several values for one entry are separate records, joined by “and”; a condition that tells them apart may be missing. Equal entries are not always repeated. Inconclusive results are not listed. Some compounds were tested as several samples or in several runs, with calls that do not always agree. Activity calls are given as the source filed them. How the source made its calls: active means hit-call score of the fitted dose curve at least 0.9, where 1 is the maximum; inconclusive means response in the unintended direction; inactive means score below 0.9.

Assay: TOX21_p53_BLA_p5_viability: Viability Assessment in the Tox21 HCT-116 p53 Agonism Beta-lactamase Assay, Phase 5 (AID 2283600)
Description: TOX21_p53_BLA_p5 is a cell-based, single-readout assay that uses HCT116, a human intestinal cell line, […] in a 1536-well plate.TOX21_p53_BLA_p5_viability is an assay readout measuring cellular ATP content and detected with CellTiter-Glo Luciferase-coupled ATP quantitation.TOX21_p53_BLA_p5_viability used a type of viability reporter where loss-of-signal activity can be used to understand changes in the cell viability. Furthermore, this assay endpoint can be referred to as a secondary readout, because this assay has produced multiple assay endpoints where this one serves a viability function. To generalize the intended target to other relatable targets, this assay endpoint is annotated to the cell cycle intended target family, where the subfamily is cytotoxicity.
Thawing Method: Place 14 mL of pre-warmed thaw medium into a 15 mL of conical tub. Remove the vial of cells to be thawed from liquid nitrogen and thaw rapidly by placing at 37C in a water bath with gentle agitation for 1-2 minutes. Decontaminate the vial by wiping with 70% ethanol before opening in a biological safety cabinet. Transfer the vial contents drop-wise into 14 mL of thaw medium in a sterile 15-mL conical tub. Centrifuge cells at 900 rpm for 4 minutes and resuspend in thaw medium. Transfer contents to the T75 tissue culture flask containing Thaw Medium and place flask in a humidified 37C/5% CO2 incubator. Switch to growth medium at first passage.Propagation Method: Aspirate medium, rinse once in DPBS, add 0.25% Trypsin/EDTA and swirl to coat the cell evenly. Add an equal volume of Growth Medium to inactivate Trypsin after 2-3 minutes incubation at 37C. Centrifuge cells at 900 rpm for 4 minutes and resuspend in growth medium. Cell should be passage or fed at least twice a week.Assay Protocol: Harvest cells from culture in growth medium and resuspend in assay medium. 2.2 Dispense 4000 cells/5 uL/well into 1536-well black/clear bottom plates using a Multidrop dispenser. After the cells were incubated at 37C for 5 hours, 23 nL of compounds dissolved in DMSO were transferred to the assay plate by a PinTool resulting in a 217-fold dilution. Incubate the plates for 16 hours at 37C, 5% CO2. Add 1 uL of 6X LiveBLAzer FRET B/G (CCF4-AM) Substrate Mixture to each well using a BioRAPTR dispenser and incubate the plates at room temperature for 2 hours. Measure fluorescence intensity at 460 and 530 nm emission and 405 nm excitation by an Envision detector. Data is expressed as the ratio of 460nm/530nm emissions. Add 4 uL of Cell-titer Glo to each well using BioRAPTR and incubate the plates at room temperature for […]. For cell viability readout that measures cytotoxicity, 4 ul/well of CellTiter-Glo reagent was added into the assay plates using a Flying Reagent Dispenser. After 30 min incubation at room temperature, the luminescence intensity in the plates was measured using a ViewLux plate reader.

SMILES | outcome | AC50
CC1(C)NC(=O)N(c2ccc([N+](=O)[O-])c(C(F)(F)F)c2)C1=O | inactive | –
CC1=CC(=O)/C(=C(/C)O)C(=O)O1 | inactive | –
NCc1cccc(C2CCN(C(=O)c3ccc(C#Cc4ccccc4F)o3)CC2)c1 | inactive | –
CC(=O)N1CCN(c2ccc(OC[C@H]3CO[C@](Cn4ccnc4)(c4ccc(Cl)cc4Cl)O3)cc2)CC1 | inactive | 64.4 µM (active)
O=C(O)Cc1cc(I)c(Oc2ccc(O)c(I)c2)c(I)c1 | inactive | 21.8 µM (active)
Cc1oc2c(NC(=O)c3c(Cl)cccc3Cl)cccc2c1C(C)(C)O | inactive | –
CC(C)(C)c1csc(-c2cc3cc(OCc4ccccc4CC(=O)O)ccc3o2)n1 | inactive | –
c1ccc(C[n+]2cccc3ccccc32)cc1 | inactive | –
CCN(Cc1cccnc1)C(=O)c1cccc(Cl)c1[C@]1(C)C(=O)N(Cc2ccc(OC)cc2OC)c2ccc(Cl)cc21 | inactive | –
CCCOC(=O)c1cc(O)c(O)c(O)c1 | inactive | –
CN(C)C(=O)C1(N2CCCCC2)CCN(CC[C@@]2(c3ccc(Cl)c(Cl)c3)CN(C(=O)c3ccccc3)CCO2)CC1 | – | 74.6 µM (active)
Cc1ncc(CO)c(CO)c1O | inactive | –
CCCCCCCCCCCCO | inactive | –
CC(C)(c1cc(Br)c(O)c(Br)c1)c1cc(Br)c(O)c(Br)c1 | – | 44 µM (active) and 57 µM (active) and 63.6 µM (active)
CCCCOC(=O)c1ccc(O)cc1 | inactive | –
Cc1cc2c(cc1C(F)(F)F)N(C(=O)Nc1ccc(Oc3cccnc3C)nc1)CC2 | inactive | –
OCCO | inactive | –
CC[C@@H]1C[C@H](N(Cc2cc(C(F)(F)F)cc(C(F)(F)F)c2)C(C)=O)c2cc(C(F)(F)F)ccc2N1C(=O)OC(C)C | inactive | –

SMILES | outcome | AC50
CCCCCCCCCC(=O)O | inactive | –
O=c1ccc2ccccc2o1 | inactive | –
CC/C(=C(/CC)c1ccc(O)cc1)c1ccc(O)cc1 | inactive | 75.1 µM (active)
CCCC(=O)OCCC(C)C | inactive | –
CN(C)c1ccc(C(=C2C=CC(=[N+](C)C)C=C2)c2ccc(N(C)C)cc2)cc1 | – | 46.1 µM (active) and 27 µM (active) and 14.5 µM (active)
CN1C(=O)N(c2ccccc2Br)Cc2cnc(Nc3ccc4c(c3)OCC(CO)O4)nc21 (stereo not given) | inactive | –
O=c1[nH]sc2ccccc12 | inactive | –
O=C1CCC(C2CCCCC2)CC1 | inactive | –
Cc1c2ccccc2c(C)c2c1ccc1ccccc12 | inactive | –
Cc1cc(F)ccc1-c1cc(N2CC[C@@H](O)[C@H]2CO)ncc1N(C)C(=O)C(C)(C)c1cc(C(F)(F)F)cc(C(F)(F)F)c1 | – | 23.7 µM (active)
Cc1ccc2oc(CN(Cc3ccccc3)C(=O)Nc3c(F)cc(F)cc3F)c(-c3ccc(Cl)cc3)c2c1 | inactive | –
Cc1occc1C(=O)Nc1ccc(C(=O)N2CCC(F)(F)/C(=C\C(=O)N3CCC(N4CCCCC4)CC3)c3ccccc32)cc1 | inactive | –
O=CCCCC=O | inactive | –
CCCCCCCCCCCC[N+](C)(C)C | inactive | –
Clc1ccccc1C(c1ccccc1)(c1ccccc1)n1ccnc1 | inactive | 85.1 µM (active)
O=c1c(-c2ccc(O)cc2)coc2cc(O)cc(O)c12 | inactive | –
Cc1cn([C@H]2C[C@H](N=[N+]=[N-])[C@@H](CO)O2)c(=O)[nH]c1=O | inactive | –
CCCCCCCCCCCO | inactive | –
